Shown are actives, neighbours in structure and some others; about 3.2% of the full set was active somewhere.
HEK293 tox: qHTS of GLP-1 Receptor Inverse Agonists: Cytotox Screen. HEK293 cAMP-luciferase reporter cells, luminescence, 24 h. Potency, µM (titrated, usually from 38.3 µM), for inactives: top-dose activity change, negative = inhibition, usual class: inhibitors. 410,000 compounds, 0.13% hits;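 also: loss of luciferase light is scored as toxicity; % is scaled to controls: 0 for no effect and ±100 for the full control effect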
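A 23 nL compound transfer followed 12 hours of cell culture at 37 deg C; exposure then lasted 24 hr. Luciferase assay detection reagent was dispensed and plates read for luminescence after a 12 min room-temperature wait.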
GLP-1R agonist: qHTS of GLP-1 Receptor Agonists; Glucagon-like peptide 1 receptor (Homo sapiens), P43220; HEK293 GLP-1R CRE-luciferase, luminescence, 4-6 h; cells express a hypersensitive GLP-1R form; Potency, µM (series often up to 45.6 µM), for inactives: at the highest dose activation, most hits filed as activators; 380,000 compounds, 0.007% hits; also: % of control where 0% means no effect
Target sequence (P43220 whole entry, looked up): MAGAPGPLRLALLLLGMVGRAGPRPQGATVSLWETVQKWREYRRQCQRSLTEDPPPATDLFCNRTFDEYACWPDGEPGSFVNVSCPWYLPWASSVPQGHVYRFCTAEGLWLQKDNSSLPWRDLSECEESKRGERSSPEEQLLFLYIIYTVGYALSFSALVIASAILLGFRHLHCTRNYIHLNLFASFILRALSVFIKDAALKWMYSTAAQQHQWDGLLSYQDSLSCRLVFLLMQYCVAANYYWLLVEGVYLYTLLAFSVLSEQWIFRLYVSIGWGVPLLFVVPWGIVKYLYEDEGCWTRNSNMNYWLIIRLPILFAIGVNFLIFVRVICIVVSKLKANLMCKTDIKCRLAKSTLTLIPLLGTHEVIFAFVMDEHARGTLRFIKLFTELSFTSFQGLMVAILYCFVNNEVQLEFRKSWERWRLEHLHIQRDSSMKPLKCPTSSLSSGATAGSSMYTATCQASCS
ClpP mod: qHTS Assay for Activators of ClpP; 340,000 compounds, 1.9% hits; AID 651965, 2013; purified B. subtilis ClpP, FRET peptide cleavage, 20 min; Potency, µM (series often up to 57.5 µM), without a hit: top-dose activity change, negative = active; active = well fitted falling curve with a large enough effect; inconclusive = small, poorly fitted or top-dose-only effect; inactive = no such curve, though single readings can be large or run the other way; also: the source files actives as falling curves though it sought activators and does not explain the sign; nearly all actives have a fitted effect of over 65% in size
Target sequence (P80244 whole entry, looked up): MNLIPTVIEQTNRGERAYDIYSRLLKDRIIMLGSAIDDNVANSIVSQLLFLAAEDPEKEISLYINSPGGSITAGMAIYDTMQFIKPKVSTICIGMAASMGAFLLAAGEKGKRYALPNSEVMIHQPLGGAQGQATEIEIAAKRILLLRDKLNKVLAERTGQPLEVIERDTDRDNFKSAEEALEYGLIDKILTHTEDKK
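Purified B. subtilis ClpP, 10 microg/mL final in Tris/HCl pH8 with KCl, BSA, glycerol and Tween-20, cleaved an Abz/nitrotyrosine-quenched decapeptide. Fluorescence (ex 320, em 430) was read at 0 and 20 min at room temperature. Delta was normalized to 5.8 microM ADEP and DMSO/no-enzyme controls.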
GLP1R inv ag: qHTS of GLP-1 Receptor Inverse Agonists (Inhibition Mode); Glucagon-like peptide 1 receptor (Homo sapiens), P43220; HEK293 GLP-1R CRE-luciferase, luminescence, 24 h; GLP-1R form is constitutively active; Potency, µM (series often up to 38.3 µM), for inactives: at the top dose activity change, negative = inhibition, most hits filed as inhibitors; 410,000 compounds, 1.6% hits; also: % is scaled to controls: 0 for no effect and ±100 for the full control effect; nearly all actives have a fitted effect of over 55% in size
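HEK293 cells stably co-expressing constitutively active GLP-1R and a cAMP-responsive luciferase reporter were seeded in DMEM with 10% Nu serum, given compounds after 12 h, and incubated 24 h at 37 deg C. Luminescence was then read.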
The depositor's hits bear a star; ! = a repeat was not active. Unless noted, calls follow the shape of the dose curve; as a rule, active = well fitted curve in the direction sought with a large enough effect; inconclusive = small, poorly fitted or top-dose-only effect, or another doubt; inactive = no such curve, though single readings can be large; an effect the other way counts as inactive or inconclusive. Potency is read from the fitted curve at half-maximal effect.

How did COc1cc(OC)c(NC(=O)Nc2c(C)n(C)n(-c3ccccc3)c2=O)cc1Cl do in these assays?
HEK293 tox: -4%; ClpP mod: 0%; GLP1R inv ag: 2%

How did COc1cccc(CNc2nc3cc(-c4cccc(Cl)c4)sc3c(=O)n2C)c1 do in these assays?
HEK293 tox: -8%; GLP-1R agonist: 4%; ClpP mod: 20µM*; GLP1R inv ag: -12%

What do the screens show for `CCN(CC)c1ccc2c(C)c(Cl)c(=O)oc2c1`?
HEK293 tox: inactive; GLP-1R agonist: inconclusive; GLP1R inv ag: -6%

Results for Cc1sc2ncnc(N3CCC(C(=O)N(C)CC(=O)Nc4ccc(Cl)c(C(F)(F)F)c4)CC3)c2c1C ?
HEK293 tox: inconclusive; GLP-1R agonist: 11%; GLP1R inv ag: 2.5µM*

What do the screens show for `O=C(Nc1ccc(S(=O)(=O)N2CCCCC2c2cccnc2)cc1)c1ccc(Br)cc1` (stereo not drawn)?
HEK293 tox: -19%; ClpP mod: 3%; GLP1R inv ag: 10µM*

How did COc1ccc(C(CNC(=O)c2cc(S(=O)(=O)N3CCN(c4ccccc4)CC3)ccc2Cl)N(C)C)cc1 (stereo not drawn) do in these assays?
HEK293 tox: -18%; GLP-1R agonist: -2%; ClpP mod: -1%; GLP1R inv ag: 10µM*

Results for Cc1ccc(S(=O)(=O)N2CCC(N3CCN(C)CC3)CC2)cc1Cl ?
HEK293 tox: 29%; GLP-1R agonist: 7%; GLP1R inv ag: 2.5µM*

How did CC(C)(C)c1ccc(-n2ncc3c2CCCC3NC(=O)c2ccco2)cc1 (stereo not drawn) do in these assays?
HEK293 tox: -2%; GLP-1R agonist: -2%; ClpP mod: 1%; GLP1R inv ag: 10µM*

How did Cc1ccc(C(OCC(O)CNC(CO)C(O)c2ccc([N+](=O)[O-])cc2)c2ccccc2)cc1 (stereo not drawn) do in these assays?
HEK293 tox: -16%; GLP-1R agonist: 21%; GLP1R inv ag: 8.9µM*

Results for Cn1c(=O)n(C)c2cc(S(=O)(=O)Nc3ccccc3C(=O)O)ccc21 ?
HEK293 tox: 3%; GLP-1R agonist: -8%; ClpP mod: inconclusive; GLP1R inv ag: 1%

How did Cc1ccc2nc(-c3cccnc3)oc2c1 do in these assays?
HEK293 tox: 0%; GLP-1R agonist: -7%; ClpP mod: 1.4µM*!; GLP1R inv ag: 11%

What do the screens show for `Oc1ccc2ccccc2c1CN1CCOCC1`?
HEK293 tox: 3%; GLP-1R agonist: 3%; GLP1R inv ag: -21%

How did N/C(=N\OC(=O)c1ccc(Cl)cc1Cl)c1ccccn1 do in these assays?
HEK293 tox: -1%; GLP-1R agonist: -5%; ClpP mod: 0%; GLP1R inv ag: 5.6µM*

Results for CCC1(c2ccccc2)SC(N)=NC1=O (stereo not drawn) ?
HEK293 tox: 0%; GLP-1R agonist: -4%; ClpP mod: -11%; GLP1R inv ag: 0%

How did COc1cc2ccccc2cc1C(=O)OCC(=O)N1CCOCC1 do in these assays?
HEK293 tox: -15%; GLP-1R agonist: 25%; ClpP mod: inconclusive; GLP1R inv ag: 0%

Results for CC(OC(=O)c1ccccc1OCCOc1ccccc1)C(=O)Nc1ccc(Br)cc1 (stereo not drawn) ?
ClpP mod: -4%

How did O=C(Nc1ccccc1N1CCCC1)C1CCN(S(=O)(=O)c2cccc(C(F)(F)F)c2)CC1 do in these assays?
HEK293 tox: -21%; GLP-1R agonist: 2%; GLP1R inv ag: inconclusive

How did Nn1c(C2CCC2)nc2ccccc2c1=O do in these assays?
HEK293 tox: -1%; GLP-1R agonist: 11%; GLP1R inv ag: 6%

What do the screens show for `COc1ccc(NC(=O)Cn2cc(C(=O)c3ccccc3)c(=O)c3cc(OC)ccc32)c(OC)c1`?
HEK293 tox: 0%; GLP-1R agonist: 0%; ClpP mod: -1%; GLP1R inv ag: 12%

How did Cc1c(C(=O)Nc2ccccc2Br)oc2ccc(S(=O)(=O)N3CCCCCC3)cc12 do in these assays?
HEK293 tox: 8%; ClpP mod: 4%; GLP1R inv ag: 17%

What do the screens show for `C#CC1(O)CCC2C3CCc4cc(O)cc(C)c4C3CCC21C` (stereo not drawn)?
HEK293 tox: -12%; GLP-1R agonist: 1%; ClpP mod: 32µM*; GLP1R inv ag: -11%

How did COc1ccc(S(=O)(=O)Nc2cc(C)ccn2)cc1 do in these assays?
HEK293 tox: 5%; GLP-1R agonist: 10%; ClpP mod: 14µM*; GLP1R inv ag: -3%

Results for CN(C)c1nc(-c2ccccc2)c2cnn(Cc3ccccc3)c2n1 ?
HEK293 tox: -12%; GLP-1R agonist: 7%; ClpP mod: 28µM*; GLP1R inv ag: inconclusive

What do the screens show for `COc1ccc(-c2nc3scc(CCNS(=O)(=O)c4ccc5c(c4)OCCO5)n3n2)cc1OC`?
HEK293 tox: 2%; ClpP mod: 1%; GLP1R inv ag: 20%

What do the screens show for `Cc1ccc(NC(=O)c2cccc(N3CCCS3(=O)=O)c2)cc1C`?
HEK293 tox: -1%; ClpP mod: 2%; GLP1R inv ag: 8%

What do the screens show for `CC12CN3CC(C)(CN(C1)C3c1ccc(OCc3ccccc3)cc1)C2=O` (stereo not drawn)?
HEK293 tox: -7%; ClpP mod: 1%; GLP1R inv ag: 11%

What do the screens show for `O=C(Nc1ccccc1)c1nc[nH]c1C(=O)NCc1ccccc1`?
HEK293 tox: -27%; GLP-1R agonist: 7%; ClpP mod: 1%; GLP1R inv ag: inconclusive

How did COc1ccc(S(=O)(=O)c2cn(CC(=O)Nc3ccccc3)c3ccc(Cl)cc3c2=O)cc1 do in these assays?
HEK293 tox: 6%; GLP-1R agonist: -2%; ClpP mod: 11%; GLP1R inv ag: 1%

What do the screens show for `O=C(c1ccccc1)c1nc[nH]c1C(=O)Nc1ccccn1`?
HEK293 tox: -6%; GLP-1R agonist: 0%; ClpP mod: 28µM*; GLP1R inv ag: 85%

Results for COc1cccc(-c2cc(C(=O)Nc3ccncc3)c3ccccc3n2)c1 ?
HEK293 tox: 8%; GLP-1R agonist: -14%; ClpP mod: 13µM*; GLP1R inv ag: -37%

How did O=C(Nc1nnc(C2=COCCO2)o1)c1cccc(Br)c1 do in these assays?
HEK293 tox: -30%; GLP-1R agonist: -1%; ClpP mod: 1%; GLP1R inv ag: -7%

Results for COc1ccc(CNCCC(c2ccc(OC(C)C)cc2)c2ccccc2OC)cc1 (stereo not drawn) ?
HEK293 tox: inconclusive; GLP-1R agonist: 0%; ClpP mod: -3%; GLP1R inv ag: 5.6µM*

Results for CC(C)CC1=NN(C(=O)c2ccncc2)C(O)(C(F)(F)F)C1 (stereo not drawn) ?
HEK293 tox: -23%; GLP-1R agonist: -1%; ClpP mod: 1%; GLP1R inv ag: 1.1µM*

Results for CCCCNC(=O)c1nc(-c2cc3ccccc3[nH]2)oc1-c1cccc(C(F)(F)F)c1 ?
HEK293 tox: -3%; ClpP mod: -8%; GLP1R inv ag: 1%

From PubChem
